Of roughly 7,900 targets only a part is listed; those with a hit were picked by preference. About 0.6% of all pairs of compound and target were hits. Unmarked numbers belong to inactive results.
Key:
Assay in all cases: log2 fold change, soluble protein after heating vs DMSO (PISA); higher = thermal stabilisation; K562 cells, 10 uM, 30 min; active = over 0.2 and 3.5 SD of the protein, either way, in both replicates (recomputed)
[1] = compound: CC[C@@H]1C(=O)N(C)c2cnc(Nc3ccc(C(=O)NC4CCN(C)CC4)cc3OC)nc2N1C1CCCC1
How it was run: (§1)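 Aliquots of K562 cells (2×10^6 cells/mL) treated with 10 μM compound for 30 min were heated for 3 min over 48°C-58°C. After pooling and extraction in PBS with 0.5% NP-40 at 4°C, soluble protein from a 21,000xg, 90 min spin was quantified by TMTpro 16plex LC-MS/MS with channel sums equalised. Thermal stability is expressed against control samples, from duplicates, as a log2 fold change.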

volasertib = compound: CC[C@@H]1C(=O)N(C)c2cnc(Nc3ccc(C(=O)N[C@H]4CC[C@H](N5CCN(CC6CC6)CC5)CC4)cc3OC)nc2N1C(C)C [volasertib]
How it was run: as §1

[2] = compound: CC[C@H](C)N1C=C(C2=C(C=C(C=C21)C3=CN=C(C=C3)N4CCNCC4)C(=O)NCC5=C(C=C(NC5=O)C)C)C
How it was run: as §1

epoxomicin = compound: CC[C@H](C)[C@@H](C(=O)N[C@@H]([C@@H](C)O)C(=O)N[C@@H](CC(C)C)C(=O)[C@]1(CO1)C)NC(=O)[C@H]([C@@H](C)CC)N(C)C(=O)C [epoxomicin]
How it was run: as §1

[3] = compound: CCn1c(C(=O)N(C2CC2)C2CC2)cc2c3c(ncn3C)c(Nc3cc(C)n(C)n3)nc21
How it was run: as §1

[4] = compound: CCn1cc(-c2ccnc3[nH]c(-c4cccc(CN(C)C)c4)cc23)c(-c2ccc(NC(=O)N(C)C)cc2)n1
How it was run: as §1

[5] = compound: CN(C)CC(=O)Nc1ccc2[nH]c(=O)c3ccccc3c2c1
How it was run: as §1

rosiglitazone = compound: CN(CCOC1=CC=C(C=C1)C[C@H]2C(=O)NC(=O)S2)C3=CC=CC=N3 (racemic) [rosiglitazone]
How it was run: as §1

[6] = compound: CN1C2=C(C3=C1C(=O)N(N=C3)CC4=CC(=CC=C4)N)SC(=C2)S(=O)C
How it was run: as §1

[7] = compound: CN1CCC(CNc2ccc3ncc(-c4cccc(OC(F)(F)F)c4)n3n2)CC1
How it was run: as §1

saracatinib = compound: CN1CCN(CCOc2cc(OC3CCOCC3)c3c(Nc4c(Cl)ccc5c4OCO5)ncnc3c2)CC1 [saracatinib]
How it was run: as §1

sotrastaurin = compound: CN1CCN(c2nc(C3=C(c4c[nH]c5ccccc45)C(=O)NC3=O)c3ccccc3n2)CC1 [sotrastaurin]
How it was run: as §1

alvocidib = compound: CN1CC[C@H](c2c(O)cc(O)c3c(=O)cc(-c4ccccc4Cl)oc23)[C@H](O)C1 [alvocidib]
How it was run: as §1

Tubastatin A = compound: CN1CCc2c(c3ccccc3n2Cc2ccc(C(=O)NO)cc2)C1 [Tubastatin A]
How it was run: as §1

[8] = compound: CNC(=O)C1=CC=CC=C1NC2=NC(=NC=C2Cl)NC3=C(C=C(C=C3)N4CCOCC4)OC
How it was run: as §1

defactinib = compound: CNC(=O)c1ccc(Nc2ncc(C(F)(F)F)c(NCc3nccnc3N(C)S(C)(=O)=O)n2)cc1 [defactinib]
How it was run: as §1

rucaparib = compound: CNCc1ccc(-c2[nH]c3cc(F)cc4c3c2CCNC4=O)cc1 [rucaparib]
How it was run: as §1

[9] = compound: CNc1nc(-c2ccc3c(N)n[nH]c3c2)cc(N2C[C@@H](C(=O)NC3CCCCC3)CC[C@H]2C)n1
How it was run: as §1

encorafenib = compound: COC(=O)N[C@@H](C)CNc1nccc(-c2cn(C(C)C)nc2-c2cc(Cl)cc(NS(C)(=O)=O)c2F)n1 [encorafenib]
How it was run: as §1

[10] = compound: COC(=O)[C@H](CCSC)NC(=O)C1=C(C=C(C=C1)NC[C@H](CS)N)C2=CC=CC=C2
How it was run: as §1

Sequence of UniProt O95394 (O95394 whole entry, looked up): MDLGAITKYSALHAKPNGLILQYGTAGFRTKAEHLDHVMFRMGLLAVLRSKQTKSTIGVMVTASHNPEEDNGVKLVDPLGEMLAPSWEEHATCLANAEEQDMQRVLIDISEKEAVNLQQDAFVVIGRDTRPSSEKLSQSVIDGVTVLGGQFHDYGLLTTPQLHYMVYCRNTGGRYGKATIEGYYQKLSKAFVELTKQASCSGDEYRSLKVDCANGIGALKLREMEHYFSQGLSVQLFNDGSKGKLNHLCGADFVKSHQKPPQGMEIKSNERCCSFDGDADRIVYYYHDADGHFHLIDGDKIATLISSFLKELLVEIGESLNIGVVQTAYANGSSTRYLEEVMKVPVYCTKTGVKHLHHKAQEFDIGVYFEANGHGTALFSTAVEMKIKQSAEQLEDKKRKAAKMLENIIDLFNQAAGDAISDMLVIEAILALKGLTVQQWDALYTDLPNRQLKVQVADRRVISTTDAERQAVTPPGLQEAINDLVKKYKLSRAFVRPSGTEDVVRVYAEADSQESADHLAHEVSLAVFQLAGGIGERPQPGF
Sequence of UniProt P06737 (P06737 whole entry, looked up): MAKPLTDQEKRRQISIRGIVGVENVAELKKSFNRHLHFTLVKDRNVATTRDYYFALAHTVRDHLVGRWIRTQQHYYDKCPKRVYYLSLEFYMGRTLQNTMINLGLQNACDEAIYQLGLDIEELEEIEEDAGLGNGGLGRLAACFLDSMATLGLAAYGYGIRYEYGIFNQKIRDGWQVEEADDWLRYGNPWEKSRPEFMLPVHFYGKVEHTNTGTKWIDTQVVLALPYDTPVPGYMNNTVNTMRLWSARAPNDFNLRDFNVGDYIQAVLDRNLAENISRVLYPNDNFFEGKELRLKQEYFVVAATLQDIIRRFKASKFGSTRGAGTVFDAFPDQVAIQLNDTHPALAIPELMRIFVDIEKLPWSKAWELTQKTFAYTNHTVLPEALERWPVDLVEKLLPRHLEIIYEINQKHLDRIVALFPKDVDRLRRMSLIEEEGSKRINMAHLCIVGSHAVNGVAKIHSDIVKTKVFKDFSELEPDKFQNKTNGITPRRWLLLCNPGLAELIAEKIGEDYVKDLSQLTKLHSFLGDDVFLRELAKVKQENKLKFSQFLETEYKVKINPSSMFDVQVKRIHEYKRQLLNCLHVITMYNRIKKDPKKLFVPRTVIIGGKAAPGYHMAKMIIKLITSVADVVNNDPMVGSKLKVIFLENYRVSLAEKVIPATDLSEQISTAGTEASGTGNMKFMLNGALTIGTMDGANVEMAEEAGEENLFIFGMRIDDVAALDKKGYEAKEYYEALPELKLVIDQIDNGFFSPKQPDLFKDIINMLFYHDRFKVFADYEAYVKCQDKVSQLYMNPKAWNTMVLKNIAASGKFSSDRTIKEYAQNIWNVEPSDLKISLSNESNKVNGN
Sequence of UniProt Q8NBL1 (Q8NBL1 whole entry, looked up): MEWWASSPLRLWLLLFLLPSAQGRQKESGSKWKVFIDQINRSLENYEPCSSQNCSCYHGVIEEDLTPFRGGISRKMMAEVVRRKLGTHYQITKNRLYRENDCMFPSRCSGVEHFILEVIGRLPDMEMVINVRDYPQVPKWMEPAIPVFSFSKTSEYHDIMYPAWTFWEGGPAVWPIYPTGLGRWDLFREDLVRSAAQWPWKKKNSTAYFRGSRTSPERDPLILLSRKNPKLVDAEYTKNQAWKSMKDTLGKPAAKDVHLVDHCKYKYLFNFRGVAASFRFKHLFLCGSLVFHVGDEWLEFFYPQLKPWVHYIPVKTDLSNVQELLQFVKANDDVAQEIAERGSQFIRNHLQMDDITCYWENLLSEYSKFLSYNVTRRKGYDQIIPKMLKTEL
Sequence of UniProt Q8NHP8 (Q8NHP8 whole entry, looked up): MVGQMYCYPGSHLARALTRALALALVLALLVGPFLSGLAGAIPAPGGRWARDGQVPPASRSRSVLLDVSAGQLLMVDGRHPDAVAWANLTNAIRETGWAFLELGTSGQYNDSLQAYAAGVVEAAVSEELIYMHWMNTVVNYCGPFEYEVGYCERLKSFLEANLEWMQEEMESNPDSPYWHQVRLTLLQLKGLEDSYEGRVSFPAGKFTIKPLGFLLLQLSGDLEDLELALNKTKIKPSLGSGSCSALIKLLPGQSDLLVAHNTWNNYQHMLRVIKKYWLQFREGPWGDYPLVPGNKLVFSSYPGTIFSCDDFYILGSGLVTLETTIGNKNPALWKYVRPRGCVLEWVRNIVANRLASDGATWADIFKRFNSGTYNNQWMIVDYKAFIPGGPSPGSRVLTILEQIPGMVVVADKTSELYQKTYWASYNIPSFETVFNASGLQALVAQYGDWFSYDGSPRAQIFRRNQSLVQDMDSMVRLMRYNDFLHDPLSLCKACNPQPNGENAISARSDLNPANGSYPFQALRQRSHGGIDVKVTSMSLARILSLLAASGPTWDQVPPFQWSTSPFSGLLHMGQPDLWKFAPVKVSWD
Sequence of UniProt Q8WXF1 (Q8WXF1 whole entry, looked up): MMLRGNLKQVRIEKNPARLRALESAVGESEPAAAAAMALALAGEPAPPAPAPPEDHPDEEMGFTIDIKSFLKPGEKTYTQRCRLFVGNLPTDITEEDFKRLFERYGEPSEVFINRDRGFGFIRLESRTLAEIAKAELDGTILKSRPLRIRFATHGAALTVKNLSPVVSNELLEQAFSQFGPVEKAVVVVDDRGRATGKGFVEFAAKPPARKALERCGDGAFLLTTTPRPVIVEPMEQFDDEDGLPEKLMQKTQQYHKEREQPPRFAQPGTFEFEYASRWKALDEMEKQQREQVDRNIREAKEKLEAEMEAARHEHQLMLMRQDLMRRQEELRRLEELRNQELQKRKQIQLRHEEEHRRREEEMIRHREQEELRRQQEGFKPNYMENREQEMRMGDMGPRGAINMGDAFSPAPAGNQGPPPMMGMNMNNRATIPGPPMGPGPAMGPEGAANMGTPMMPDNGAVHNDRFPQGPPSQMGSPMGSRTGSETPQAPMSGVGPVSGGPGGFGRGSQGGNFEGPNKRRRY
Sequence of UniProt Q99575 (Q99575 whole entry, looked up): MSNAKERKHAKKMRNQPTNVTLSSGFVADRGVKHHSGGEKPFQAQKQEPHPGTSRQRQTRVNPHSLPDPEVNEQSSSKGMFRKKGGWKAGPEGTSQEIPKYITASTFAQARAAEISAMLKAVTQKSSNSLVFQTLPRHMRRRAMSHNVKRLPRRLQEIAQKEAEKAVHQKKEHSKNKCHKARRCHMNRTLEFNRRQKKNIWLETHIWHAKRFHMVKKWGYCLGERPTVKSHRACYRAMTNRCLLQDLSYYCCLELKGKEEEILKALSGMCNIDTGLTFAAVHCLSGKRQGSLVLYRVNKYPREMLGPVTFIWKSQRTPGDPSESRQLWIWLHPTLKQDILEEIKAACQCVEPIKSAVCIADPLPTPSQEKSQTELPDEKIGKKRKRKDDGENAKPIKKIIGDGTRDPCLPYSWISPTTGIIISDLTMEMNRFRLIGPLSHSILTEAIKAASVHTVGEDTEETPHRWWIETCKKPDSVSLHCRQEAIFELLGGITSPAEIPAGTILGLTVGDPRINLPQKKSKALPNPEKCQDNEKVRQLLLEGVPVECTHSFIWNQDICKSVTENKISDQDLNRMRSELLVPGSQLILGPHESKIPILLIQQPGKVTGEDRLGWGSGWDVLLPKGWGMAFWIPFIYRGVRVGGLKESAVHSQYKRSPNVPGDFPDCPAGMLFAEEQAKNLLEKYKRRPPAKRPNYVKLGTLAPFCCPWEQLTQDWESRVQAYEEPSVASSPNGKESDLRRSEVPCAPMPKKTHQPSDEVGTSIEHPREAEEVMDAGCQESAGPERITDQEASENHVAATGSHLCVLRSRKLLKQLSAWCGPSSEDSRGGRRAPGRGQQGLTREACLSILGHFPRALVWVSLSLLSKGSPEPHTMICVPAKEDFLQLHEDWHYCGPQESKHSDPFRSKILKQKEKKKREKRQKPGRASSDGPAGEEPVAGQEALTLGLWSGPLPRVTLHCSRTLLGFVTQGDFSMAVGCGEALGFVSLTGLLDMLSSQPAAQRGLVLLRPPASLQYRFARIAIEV

Target	log2 fold change [1]	log2 fold change (volasertib)	log2 fold change [2]	log2 fold change (epoxomicin)	log2 fold change [3]	log2 fold change [4]	log2 fold change [5]	log2 fold change (rosiglitazone)	log2 fold change [6]	log2 fold change [7]	log2 fold change (saracatinib)	log2 fold change (sotrastaurin)	log2 fold change (alvocidib)	log2 fold change (Tubastatin A)	log2 fold change [8]	log2 fold change (defactinib)	log2 fold change (rucaparib)	log2 fold change [9]	log2 fold change (encorafenib)	log2 fold change [10]
PLBD2 (UniProt Q8NHP8)	-0.188	-0.222 (active)	-0.034	-0.015	0.024	0.029	0.008	0.009	-0.029	-0.21	0.033	0.031	0.006	0.01	0.029	-0.025	-0.115	-0.008	0.005	0.038
PYGL (UniProt P06737)	-0.091	-0.262 (active)	0.008	-0.02	-0.081	0.016	-0.001	0.018	-0.006	0.029	0.063	-0.006	0.097	-0.007	-0.185	-0.039	-0.028	-0.065	0.037	0.008
POGLUT1 (UniProt Q8NBL1)	0.007	-0.054	0.013	0.012	-0.051	0.089	-0.083	-0.019	0.039	0.26 (active)	-0.124	0	0.06	0.009	-0.004	0.039	0.069	-0.063	0.015	0.042
PGM3 isoform 4 (UniProt O95394)	0.003	0.052	0.092	0.014	-0.034	-0.038	0.026	0.066	-0.084	-0.235 (active)	-0.028	-0.018	-0.062	0.03	-0.011	-0.019	-0.013	0.067	0.024	-0.022
POP1 (UniProt Q99575)	0.069	0.092	0.02	-0.001	0.006	0.028	-0.019	-0.025	-0.009	0.075	0.077	-0.01	-0.049	0.026	-0.002	-0.055	0.014	0.014	0.006	0.016
PSPC1 (UniProt Q8WXF1)	-0.046	-0.167	0.1	0.031	0.003	-0.054	0.012	-0.058	0.041	0.029	0.007	-0.062	-0.068	0.041	-0.036	-0.342 (active)	0.002	-0.011	0.03	-0.028
POLR2A (UniProt P24928)	0.093	-0.034	0.006	0.004	-0.058	0.022	0.041	0.007	-0.052	0.156	-0.012	0.034	0.329 (active)	-0.012	-0.035	0.241	0.126	0.025	0.027	-0.07

Reference: the supplement of paper PMC10849652
